# Inconclusive results are not listed. Unmarked numbers belong to inactive results. Activity calls are given as the source filed them. Calls follow the shape of the dose curve; as a rule, active = well fitted cell-killing curve with a large enough effect; inconclusive = small, poorly fitted or top-dose-only effect; inactive = no such curve, though single readings can be large or run the other way.
# Test: Quantitative High-Throughput drug screen in 47 multiple myeloma cell lines against the NCATS MIPE library collection: NCIH929_DSMZ cell viability assay (AID 1918978); also: nearly all actives have a fitted effect of over 35% in size
# Details: NCI-H929 myeloma viability, CellTiter-Glo ATP, 48 h; series mostly up to 45.8 µM; viability, % of control: at the top concentration
# Source text: PI: Beverly A. Mock Ph.D.
# Laboratory of Cancer Biology and Genetics,
# Center for Cancer Research, National Cancer Institute,
# National Institute of Health, Bethesda, Maryland
# Drug resistance and disease progression are common in multiple myeloma (MM) patients, underscoring the need for new therapeutic combinations. […] We hypothesized that effective combinations would reduce MYC expression and enhance p16 activity. […] These preclinical data identify potentially useful drug combinations for evaluation in drug-resistant MM and reveal potential mechanisms of combined drug sensitivity.
# Described herein is the primary MIPE qHTS used to cherrypick compounds. Validated compounds were then further tested for potential synergistic activiy.
# [1] Peat TJ, Gaikwad SM, Dubois W, Gyabaah-Kessie N, Zhang S, Gorjifard S, Phyo Z, Andres M, Hughitt VK, Simpson RM, Miller MA, Girvin AT, Taylor A, Williams D, D'Antonio N, Zhang Y, Rajagopalan A, Flietner E, Wilson K, Zhang X, Shinn P, Klumpp-Thomas C, McKnight C, Itkin Z, Chen L, Kazandijian D, Zhang J, Michalowski AM, Simmons JK, Keats J, Thomas CJ, Mock BA. Drug combinations identified by high-throughput screening promote cell cycle transition and upregulate Smad pathways in myeloma. Cancer Lett. 2023 Aug 1;568:216284. doi: 10.1016/j.canlet.2023.216284. Epub 2023 Jun 24. PMID: 37356470; PMCID: PMC10408729.
# SEQUENCE No. (e.g., 1, 2, 3, etc.); […] (e.g., Cells, Incubation, Reagent, etc.); VALUE and DESCRIPTION.
# 1; Cells; 5 uL; white, solid bottom 1536-well Greiner assay plate.
# 2; Compounds; 23 nL; Kalypsis pin tool (Wako USA) equipped with a 1536-well pin head to transfer to the assay plates.
# 3; Incubation; 48 hours; 37C incubation.
# 4; Reagent;5uL; CellTiter Glo (Promega).
# 5; Detector; 425V; Luminescence; Viewlux PerkinElmer.
# NOTES (numbers refer to Sequence numbers above)
# 1. The cell-based screening methods employed in this study were like those previously published. Briefly, the corresponding myeloma cell lines were screened in 1,536-well plates with 500 cells, 5-uL per well for inhibition of cell viability (assessed by measuring ATP levels with CellTiterGlo).
# 2. NCATS MIPE 4.0 library of approved and investigational drugs were added using the Kalypsis pin tool. Wells treated with DMSO only for 100% viability and media only for 0% viability were used as controls.
# 3. The assay plates were covered and incubated for 48 hours in a 37C, 5% CO2 incubator with controlled humidity.
# 4. After 48 hours, CellTilter-GloTM luminescent substrate mix (Promega) reagent was added to the assay plate and plates we incubated for 5 min at room temperature.
# 5. Signal was measured as median relative luminescence units on a ViewLux (PerkinElmer) multiplate reader.
# [1] Heske CM, Davis MI, Baumgart JT, Wilson K, Gormally MV, Chen L, Zhang X, Ceribelli M, Duveau DY, Guha R, Ferrer M, Arnaldez FI, Ji J, Tran HL, Zhang Y, Mendoza A, Helman LJ, Thomas CJ. Matrix Screen Identifies Synergistic Combination of PARP Inhibitors and Nicotinamide Phosphoribosyltransferase (NAMPT) Inhibitors in Ewing Sarcoma. Clin Cancer Res. 2017 Dec 1;23(23):7301-7311. doi: 10.1158/1078-0432.CCR-17-1121. Epub 2017 Sep 12. PMID: 28899971; PMCID: PMC6636827.
# Potency is read from the fitted curve at half-maximal effect.
Structure (SMILES),"viability, % of control",Potency
CC(C)(S)[C@@H](N)C(=O)O,98%,
Cc1cc(=O)c2c(O)c3c(O)cc(=O)c4c3c3c(cc(O)c1c23)C(C)(C)C=4O,,0.296 µM (active)
CCOC(=O)C1=C(O)C(=O)N(Cc2ccccc2)C1,105%,
Cc1cc2c(s1)Nc1ccccc1N=C2N1CCN(C)CC1,109%,
NCCCCNCCCN,,18.7 µM (active)
CCOC(=O)C1=C[C@@H](OC(CC)CC)[C@H](NC(C)=O)[C@@H](N)C1,93.9%,
N=C(N)c1ccc2cc(OC(=O)c3ccc(N=C(N)N)cc3)ccc2c1,75.8%,
CCN(CC)CCOc1ccc(Cc2ccccc2)cc1,103%,
N[C@@H](Cc1cc(I)c(Oc2cc(I)c(O)c(I)c2)c(I)c1)C(=O)O,109%,
CC(=O)O[C@H]1C(=O)[C@@]2(C)C([C@H](OC(=O)c3ccccc3)[C@]3(O)C[C@H](OC(=O)[C@H](O)[C@@H](NC(=O)c4ccccc4)c4ccccc4)C(C)=C1C3(C)C)[C@]1(OC(C)=O)CO[C@@H]1C[C@@H]2O (stereo not given in full),80.1%,
CCN(CCO)CCCC(C)Nc1ccnc2cc(Cl)ccc12 (stereo not given),114%,
CC(=O)N1CCN(c2ccc(OC[C@H]3CO[C@](Cn4ccnc4)(c4ccc(Cl)cc4Cl)O3)cc2)CC1,,9.35 µM (active)
Nc1cc(C(Cl)=C(Cl)Cl)c(S(N)(=O)=O)cc1S(N)(=O)=O,116%,
CCC[C@@H]1C[C@@H](C(=O)N[C@@H]([C@H]2O[C@H](SC)[C@H](O)[C@@H](O)[C@H]2O)[C@@H](C)O)N(C)C1,99.2%,
CCOC(=O)C(C)Oc1cccc2c(=O)n(CC(=O)Nc3ccc4c(c3)OCCO4)ccc12 (stereo not given),110%,
CCCS(=O)c1ccc2nc(NC(=O)OC)[nH]c2c1 (stereo not given),87.7%,
CN(C)[C@@H](CCOc1cccc2ccccc12)c1ccccc1,,20.9 µM (active)
CN(c1nccc(=O)[nH]1)C1CCN(c2nc3ccccc3n2Cc2ccc(F)cc2)CC1,,13.2 µM (active)
COc1cc(Nc2c(C#N)cnc3cc(OCCCN4CCN(C)CC4)c(OC)cc23)c(Cl)cc1Cl,,3.72 µM (active)
S=c1nc[nH]c2nc[nH]c12,,2.96 µM (active)

Structure (SMILES),"viability, % of control",Potency
Oc1ccc2ccccc2c1SSc1c(O)ccc2ccccc12,,8.33 µM (active)
CCCc1cc(=O)[nH]c(=S)[nH]1,85%,
Cc1nccn1CC1CCc2c(c3ccccc3n2C)C1=O (stereo not given),,26.4 µM (active)
O=C(NCCO[N+](=O)[O-])c1cccnc1,119%,
CCOc1cc(CC(=O)N[C@@H](CC(C)C)c2ccccc2N2CCCCC2)ccc1C(=O)O,103%,
Nc1nc(Cl)nc2c1ncn2[C@H]1C[C@H](O)[C@@H](CO)O1,,0.59 µM (active)
CC(C)c1ccc2c(c1)c(SC(C)(C)C)c(CC(C)(C)C(=O)O)n2Cc1ccc(Cl)cc1,,26.4 µM (active)
CCC(C)(Oc1ccc(C2(c3ccc(OC(C)(CC)C(=O)O)cc3)CCCCC2)cc1)C(=O)O (stereo not given),106%,
Clc1ccc2c(N3CCN(CCCN4CCN(c5ccnc6cc(Cl)ccc56)CC4)CC3)ccnc2c1,119% [at 23.2 µM],
CN(C)C(=O)[C@H](O)[C@H](Cc1ccccc1)NC(=O)c1cc2cc(Cl)ccc2[nH]1,,1.32 µM (active)
O=C(OC1C[C@H]2CC[C@@H](C1)[N+]21CCCC1)C(O)(c1ccccc1)c1ccccc1 (stereo not given in full),111%,
CN(C)c1ccc(O)c2c1C[C@H]1C[C@H]3[C@H](N(C)C)C(=O)C(C(N)=O)=C(O)[C@@]3(O)C(=O)C1=C2O,,16.6 µM (active)
CN1CCC(=C2c3ccccc3CCc3sccc32)CC1,88%,
CCC1=C(C)CN(C(=O)NCCc2ccc(S(=O)(=O)NC(=O)NC3CCC(C)CC3)cc2)C1=O (stereo not given),118%,
Cc1cc(=O)oc2cc(O)ccc12,112%,
Cc1cccc(-c2[nH]ncc2-c2ccc3ncccc3n2)n1,85%,
O=C(O)c1cc(=O)c2c(OCC(O)COc3cccc4oc(C(=O)O)cc(=O)c34)cccc2o1,92.9%,
C=CCc1cc(OC)c(O)c(C(=O)NCCO)c1,108%,
C[C@H](Cn1cnc2c(N)ncnc21)OCP(=O)(O)O,122%,
C[C@H](Cc1ccc(O)c(O)c1)[C@@H](C)Cc1ccc(O)c(O)c1,,9.35 µM (active)

# — PubChem BioAssay (NCATS)
